# Unmarked numbers belong to inactive results.
# Test system: Vero E6 infected with SARS-CoV-2
# Test: inhibition of SARS-CoV-2 cytopathic effect; higher = more antiviral protection, active = above 15
# Details: 48 h
SMILES,inhibition of SARS-CoV-2 cytopathic effect (1 nM),inhibition of SARS-CoV-2 cytopathic effect (8.33 nM),inhibition of SARS-CoV-2 cytopathic effect (100 nM),inhibition of SARS-CoV-2 cytopathic effect (833.33 nM),inhibition of SARS-CoV-2 cytopathic effect (10000 nM)
COc1ccc2[nH]c(SCc3ncc(C)c(OC)c3C)nc2c1 [omeprazole-sulfide],-13.8%,-15.1%,-15.8%,-15.3%,-13.7%
CS(=O)(=O)c1ccc([C@@H](CC2CCCC2)C(=O)Nc2nccs2)cc1,-0.6%,-1.12%,1.31%,1.71%,1.96%
CCCC(C)(COC(N)=O)COC(=O)NC(C)C (stereo not given),1.17%,2.25%,2.38%,4.43%,0.83%
Nc1nc(O)c2nc(Br)n([C@@H]3O[C@@H]4COP(=O)(O)O[C@H]4[C@H]3O)c2n1 [8-bromo-cGMP],0.61%,2.94%,2.06%,1.94%,1.61%
C#CCN(C)[C@H](C)Cc1ccccc1 [selegiline],0.68%,-1.21%,1.02%,0.09%,-0.75%
CNC(=O)c1ccc(N2C(=S)N(c3cnc(C#N)c(C(F)(F)F)c3)C(=O)C23CCC3)cc1F [apalutamide],0.94%,1.02%,1.33%,0.68%,1.02%
CC(C)(C)N1CCC(c2ccccc2)(c2ccccc2)CC1 [budipine],0.7%,3.31%,2.48%,-0.28%,1.72%
CC(=O)NO [acetohydroxamic-acid],4.31%,3.09%,-3.04%,2.55%,3.32%
"COc1cc2c(cc1OC)[C@H](C)NCC2 [Isoquinoline,-6,7-dimethoxy-1-methyl-1,2,3,4-tetrahydro,]",-4.15%,-1.29%,-0.88%,-1.82%,-2.99%
CCC(NC(C)C)C(O)c1ccc(O)c2[nH]c(=O)ccc12 (stereo not given) [procaterol],-1.54%,0.18%,-2.76%,-0.33%,-1.47%
COc1ccc(CCCO[C@@H](Cn2ccnc2)c2ccc(OC)cc2)cc1,-4.38%,-5.95%,-10.2%,-1.69%,0.39%
COc1ccc(C(C)=O)c(O)c1 [paeonol],1.08%,1.99%,2.76%,0.69%,-4.98%
CCCN(CCC)C1Cc2cc(OC)c(OC)cc2C1,-0.72%,-0.86%,-2.03%,0.79%,-2.36%
C[N+](C)(CCOc1ccccc1)Cc1ccccc1 [bephenium-hydroxynaphthoate],2.11%,0.87%,0.58%,0.22%,-0.72%
CN[C@H](CC(C)C)C(=O)N[C@H]1C(=O)N[C@@H](CC(N)=O)C(=O)N[C@H]2C(=O)N[C@H]3C(=O)N[C@H](C(=O)N[C@H](C(=O)O)c4cc(O)cc(O)c4-c4cc3ccc4O)[C@H](O[C@H]3C[C@](C)(N)[C@@H](O)[C@H](C)O3)c3ccc(c(Cl)c3)Oc3cc2cc(c3O[C@@H]2O[C@H](CO)[C@@H](O)[C@H](O)[C@H]2O[C@H]2C[C@](C)(NCc3ccc(-c4ccc(Cl)cc4)cc3)[C@@H](O)[C@H](C)O2)Oc2ccc(cc2Cl)[C@H]1O [oritavancin],2.97%,3.58%,-0.56%,0.82%,0.93%
O=C(O)[C@H](O)c1ccccc1 [mandelic-acid],-0.12%,3.41%,3.65%,2.65%,-2.37%
O[C@H]1[C@H](O)[C@@H](O)CN2CC[C@H](O)[C@H]12 [castanospermine],0.15%,1.99%,1.25%,1.7%,2.28%
CC(=O)N1CCN(c2ccc(OC[C@@H]3CO[C@@](Cn4ccnc4)(c4ccc(Cl)cc4Cl)O3)cc2)CC1 (racemic) [ketoconazole],-0.87%,-0.69%,-1.88%,0.35%,1.61%

SMILES,inhibition of SARS-CoV-2 cytopathic effect (1 nM),inhibition of SARS-CoV-2 cytopathic effect (8.33 nM),inhibition of SARS-CoV-2 cytopathic effect (100 nM),inhibition of SARS-CoV-2 cytopathic effect (833.33 nM),inhibition of SARS-CoV-2 cytopathic effect (10000 nM)
CCCCC1C(=O)N(c2ccccc2)N(c2ccccc2)C1=O [phenylbutazone],-0.14%,0.89%,0.31%,0.4%,0.88%
CC[C@H](NC(=O)c1c(O)c(-c2ccccc2)nc2ccccc12)c1ccccc1 [talnetant],-0.24%,0.6%,-1.02%,-1.22%,2.11%
O=C(O)C(=O)O.[NH-][C@@H]1CCCC[C@H]1[NH-].[Pt+2] [oxaliplatin],1.5%,1.96%,10.3%,-2.36%,1%
[N-]=[N+]=CC(=O)CC[C@H](N)C(=O)O [6-diazo-5-oxo-L-norleucine],0.69%,0.78%,0.86%,0.6%,-0.69%
COc1ccc(Cl)c(Nc2ncnc3cc(OCC4CCN(C)CC4)c(OC)cc23)c1,-1.15%,-0.25%,-0.48%,-6.41%,-13.8%
CCc1[nH]c(=O)[nH]c1C(=O)c1ccncc1 [piroximone],-0.93%,5%,3.91%,3.62%,-1.11%
CC1(C)S[C@@H]2[C@H](NC(=O)[C@H](N)c3ccccc3)C(=O)N2[C@H]1C(=O)O [ampicillin],0.57%,1.76%,-0.8%,-1.53%,0.38%
CNC(=O)Oc1cccc2ccccc12 [carbaril],-0.49%,-0.59%,0.05%,1.22%,-0.51%
CNCCCOc1cc(F)c(-c2c(Cl)nc3ncnn3c2N[C@@H](C)C(F)(F)F)c(F)c1 [cevipabulin],1.36%,1.13%,2.89%,6.1%,-0.76%
C[C@H](N)C(=O)N[C@@H](CCC(N)=O)C(=O)O [dipeptamin],-0.51%,1.67%,-0.9%,0.75%,0.66%
C[C@H](Oc1ccc(S(C)(=O)=O)cc1C(=O)N1CCN(c2ncc(C(F)(F)F)cc2F)CC1)C(F)(F)F [bitopertin],1.07%,0.78%,1.93%,0.34%,-3.97%
O=C(c1c(F)ccc(NS(=O)(=O)N2CC[C@@H](F)C2)c1F)c1c[nH]c2ncc(-c3cnc(C4CC4)nc3)cc12,3.26%,-1.73%,-2.71%,-1.89%,-5.07%
O=C(c1ccc(F)cc1)C1CCN(CCCCc2ccccc2)CC1 [4-(4-fluorobenzoyl)-1-(4-phenylbutyl)-piperidine],-4.06%,-1.58%,-0.19%,1.25%,-4.47%
NC(=O)CN1Cc2ccccc2OC1=O [caroxazone],1.09%,-3.02%,-3.19%,-4.05%,-0.94%
O=c1cc(N2CCOCC2)oc2c(-c3cccc4c3sc3ccccc34)cccc12,1.01%,-0.44%,0.05%,8.27%,36.8% (active)
CCCCC/C=C\C/C=C\C/C=C\CCCCC(=O)O [gamma-linolenic-acid],-0.6%,-2.39%,-2.33%,-1.24%,-1.03%
NS(=O)(=O)c1cccc2c1c([N+](=O)[O-])cc1nc(O)c(O)nc12,2.79%,2.79%,2.47%,1.7%,-1.01%
O=P(O)(O)C(O)(Cc1cccnc1)P(=O)(O)O [risedronate],-0.54%,-1.25%,-0.67%,3.13%,1.96%
